According to the supplement of paper PMC4466140:

target: AgAbp1; experiment: SPOT peptide array binding signal intensity (averaged, normalized) (arbitrary units (background-subtracted, floor 0; scale differs between SH3 domains)); higher = stronger binding of the SH3 domain to the peptide
Description: (§1)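 GST-tagged SH3 domains from S. cerevisiae (Sc), A. gossypii (Ag), C. albicans (Ca) and S. pombe (Sp) were incubated at 10 ug/ml overnight at 4 C on cellulose SPOT membranes carrying 292 synthetic 15-mer peptides mined from the S. cerevisiae proteome (cysteines replaced by serines). Binding was detected with anti-GST antibody, HRP secondary and chemiluminescence, quantified with Genespotter, and reported as normalized spot intensities averaged over biological replicates.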

Binder	SPOT peptide array binding signal intensity
RRTRLRPPTPLSQLL	31.5

target: AgBbc1; experiment: as above
Description: as §1

Binder	SPOT peptide array binding signal intensity
RRTRLRPPTPLSQLL	145

target: AgBem1-D1; experiment: as above
Description: as §1

Binder	SPOT peptide array binding signal intensity
RRTRLRPPTPLSQLL	113

target: AgBzz1-D1; experiment: as above
Description: as §1

Binder	SPOT peptide array binding signal intensity
RRTRLRPPTPLSQLL	80.8

target: AgBzz1-D2; experiment: as above
Description: as §1

Binder	SPOT peptide array binding signal intensity
RRTRLRPPTPLSQLL	45.5

target: AgCyk3; experiment: as above
Description: as §1

Binder	SPOT peptide array binding signal intensity
RRTRLRPPTPLSQLL	1.5

target: AgFus1; experiment: as above
Description: as §1

Binder	SPOT peptide array binding signal intensity
RRTRLRPPTPLSQLL	1120

target: AgHof1; experiment: as above
Description: as §1

Binder	SPOT peptide array binding signal intensity
RRTRLRPPTPLSQLL	123

target: AgHse1; experiment: as above
Description: as §1

Binder	SPOT peptide array binding signal intensity
RRTRLRPPTPLSQLL	866

target: AgLsb1; experiment: as above
Description: as §1

Binder	SPOT peptide array binding signal intensity
RRTRLRPPTPLSQLL	154

target: AgLsb4; experiment: as above
Description: as §1

Binder	SPOT peptide array binding signal intensity
RRTRLRPPTPLSQLL	100

target: AgMyo5; experiment: as above
Description: as §1

Binder	SPOT peptide array binding signal intensity
RRTRLRPPTPLSQLL	1.75

target: AgNbp2; experiment: as above
Description: as §1

Binder	SPOT peptide array binding signal intensity
RRTRLRPPTPLSQLL	204

target: AgRvs167; experiment: as above
Description: as §1

Binder	SPOT peptide array binding signal intensity
RRTRLRPPTPLSQLL	15.2

target: AgSho1; experiment: as above
Description: as §1

Binder	SPOT peptide array binding signal intensity
RRTRLRPPTPLSQLL	64

target: AgSla1-D1-D2; experiment: as above
Description: as §1

Binder	SPOT peptide array binding signal intensity
RRTRLRPPTPLSQLL	93

target: AgSla1-D3; experiment: as above
Description: as §1

Binder	SPOT peptide array binding signal intensity
RRTRLRPPTPLSQLL	5

target: CaAbp1-D1; experiment: as above
Description: as §1

Binder	SPOT peptide array binding signal intensity
RRTRLRPPTPLSQLL	218

target: CaAbp1-D2; experiment: as above
Description: as §1

Binder	SPOT peptide array binding signal intensity
RRTRLRPPTPLSQLL	133

target: CaBbc1; experiment: as above
Description: as §1

Binder	SPOT peptide array binding signal intensity
RRTRLRPPTPLSQLL	333

target: CaBem1-D1; experiment: as above
Description: as §1

Binder	SPOT peptide array binding signal intensity
RRTRLRPPTPLSQLL	192

target: CaBzz1-D1; experiment: as above
Description: as §1

Binder	SPOT peptide array binding signal intensity
RRTRLRPPTPLSQLL	233

target: CaBzz1-D2; experiment: as above
Description: as §1

Binder	SPOT peptide array binding signal intensity
RRTRLRPPTPLSQLL	76.8

target: CaCyk3; experiment: as above
Description: as §1

Binder	SPOT peptide array binding signal intensity
RRTRLRPPTPLSQLL	88.5

target: CaFus1; experiment: as above
Description: as §1

Binder	SPOT peptide array binding signal intensity
RRTRLRPPTPLSQLL	1050

target: CaHof1; experiment: as above
Description: as §1

Binder	SPOT peptide array binding signal intensity
RRTRLRPPTPLSQLL	7.63e-06

target: CaHse1; experiment: as above
Description: as §1

Binder	SPOT peptide array binding signal intensity
RRTRLRPPTPLSQLL	60.6

target: CaLsb1; experiment: as above
Description: as §1

Binder	SPOT peptide array binding signal intensity
RRTRLRPPTPLSQLL	0.5

target: CaLsb4; experiment: as above
Description: as §1

Binder	SPOT peptide array binding signal intensity
RRTRLRPPTPLSQLL	307

target: CaMyo5; experiment: as above
Description: as §1

Binder	SPOT peptide array binding signal intensity
RRTRLRPPTPLSQLL	4

target: CaNbp2; experiment: as above
Description: as §1

Binder	SPOT peptide array binding signal intensity
RRTRLRPPTPLSQLL	512

target: CaRvs167; experiment: as above
Description: as §1

Binder	SPOT peptide array binding signal intensity
RRTRLRPPTPLSQLL	40.8

target: CaRvs167-3; experiment: as above
Description: as §1

Binder	SPOT peptide array binding signal intensity
RRTRLRPPTPLSQLL	16.5

target: CaSho1; experiment: as above
Description: as §1

Binder	SPOT peptide array binding signal intensity
RRTRLRPPTPLSQLL	526

target: CaSla1-D1-D2; experiment: as above
Description: as §1

Binder	SPOT peptide array binding signal intensity
RRTRLRPPTPLSQLL	574

target: CaSla1-D3; experiment: as above
Description: as §1

Binder	SPOT peptide array binding signal intensity
RRTRLRPPTPLSQLL	12.9

target: ScAbp1; experiment: as above
Description: as §1

Binder	SPOT peptide array binding signal intensity
RRTRLRPPTPLSQLL	70.5

target: ScBbc1; experiment: as above
Description: as §1

Binder	SPOT peptide array binding signal intensity
RRTRLRPPTPLSQLL	61.6

target: ScBem1-D1; experiment: as above
Description: as §1

Binder	SPOT peptide array binding signal intensity
RRTRLRPPTPLSQLL	111

target: ScBzz1-D1; experiment: as above
Description: as §1

Binder	SPOT peptide array binding signal intensity
RRTRLRPPTPLSQLL	42

target: ScBzz1-D2; experiment: as above
Description: as §1

Binder	SPOT peptide array binding signal intensity
RRTRLRPPTPLSQLL	26.2

target: ScCyk3; experiment: as above
Description: as §1

Binder	SPOT peptide array binding signal intensity
RRTRLRPPTPLSQLL	83.8

target: ScFus1; experiment: as above
Description: as §1

Binder	SPOT peptide array binding signal intensity
RRTRLRPPTPLSQLL	722

target: ScHof1; experiment: as above
Description: as §1

Binder	SPOT peptide array binding signal intensity
RRTRLRPPTPLSQLL	4.5

target: ScHse1; experiment: as above
Description: as §1

Binder	SPOT peptide array binding signal intensity
RRTRLRPPTPLSQLL	1120

target: ScLsb1; experiment: as above
Description: as §1

Binder	SPOT peptide array binding signal intensity
RRTRLRPPTPLSQLL	63

target: ScLsb2; experiment: as above
Description: as §1

Binder	SPOT peptide array binding signal intensity
RRTRLRPPTPLSQLL	5.5

target: ScLsb3; experiment: as above
Description: as §1

Binder	SPOT peptide array binding signal intensity
RRTRLRPPTPLSQLL	1130

target: ScLsb4; experiment: as above
Description: as §1

Binder	SPOT peptide array binding signal intensity
RRTRLRPPTPLSQLL	37.8

target: ScMyo3; experiment: as above
Description: as §1

Binder	SPOT peptide array binding signal intensity
RRTRLRPPTPLSQLL	≤ 0

target: ScMyo5; experiment: as above
Description: as §1

Binder	SPOT peptide array binding signal intensity
RRTRLRPPTPLSQLL	4.12

target: ScNbp2; experiment: as above
Description: as §1

Binder	SPOT peptide array binding signal intensity
RRTRLRPPTPLSQLL	727

target: ScPex13; experiment: as above
Description: as §1

Binder	SPOT peptide array binding signal intensity
RRTRLRPPTPLSQLL	16.2

target: ScRvs167; experiment: as above
Description: as §1

Binder	SPOT peptide array binding signal intensity
RRTRLRPPTPLSQLL	148

target: ScSho1; experiment: as above
Description: as §1

Binder	SPOT peptide array binding signal intensity
RRTRLRPPTPLSQLL	1180

target: ScSla1-D1-D2; experiment: as above
Description: as §1

Binder	SPOT peptide array binding signal intensity
RRTRLRPPTPLSQLL	2070

target: ScSla1-D3; experiment: as above
Description: as §1

Binder	SPOT peptide array binding signal intensity
RRTRLRPPTPLSQLL	3.38

target: SpAbp1-D1; experiment: as above
Description: as §1

Binder	SPOT peptide array binding signal intensity
RRTRLRPPTPLSQLL	20.5

target: SpBbc1; experiment: as above
Description: as §1

Binder	SPOT peptide array binding signal intensity
RRTRLRPPTPLSQLL	14.8

target: SpBzz1-D1; experiment: as above
Description: as §1

Binder	SPOT peptide array binding signal intensity
RRTRLRPPTPLSQLL	486

target: SpBzz1-D2; experiment: as above
Description: as §1

Binder	SPOT peptide array binding signal intensity
RRTRLRPPTPLSQLL	≤ 0

target: SpCyk3; experiment: as above
Description: as §1

Binder	SPOT peptide array binding signal intensity
RRTRLRPPTPLSQLL	4

target: SpHof1; experiment: as above
Description: as §1

Binder	SPOT peptide array binding signal intensity
RRTRLRPPTPLSQLL	406

target: SpHof1-2; experiment: as above
Description: as §1

Binder	SPOT peptide array binding signal intensity
RRTRLRPPTPLSQLL	61.6

target: SpHof1-3; experiment: as above
Description: as §1

Binder	SPOT peptide array binding signal intensity
RRTRLRPPTPLSQLL	610

target: SpHse1; experiment: as above
Description: as §1

Binder	SPOT peptide array binding signal intensity
RRTRLRPPTPLSQLL	460

target: SpLsb1; experiment: as above
Description: as §1

Binder	SPOT peptide array binding signal intensity
RRTRLRPPTPLSQLL	87.8

target: SpLsb4; experiment: as above
Description: as §1

Binder	SPOT peptide array binding signal intensity
RRTRLRPPTPLSQLL	615

target: SpMyo1; experiment: as above
Description: as §1

Binder	SPOT peptide array binding signal intensity
RRTRLRPPTPLSQLL	12.1

target: SpNbp2; experiment: as above
Description: as §1

Binder	SPOT peptide array binding signal intensity
RRTRLRPPTPLSQLL	184

target: SpPex13; experiment: as above
Description: as §1

Binder	SPOT peptide array binding signal intensity
RRTRLRPPTPLSQLL	12.8

target: SpRvs167; experiment: as above
Description: as §1

Binder	SPOT peptide array binding signal intensity
RRTRLRPPTPLSQLL	24.8

target: SpSla1-D1-D2; experiment: as above
Description: as §1

Binder	SPOT peptide array binding signal intensity
RRTRLRPPTPLSQLL	53

target: SpSla1-D3; experiment: as above
Description: as §1

Binder	SPOT peptide array binding signal intensity
RRTRLRPPTPLSQLL	8
